# Measurements as given in PubChem BioAssay (NCATS).
# Inconclusive results are not listed. Entries that show only a call come without a potency. Activity calls are given as the source filed them. Calls come from the whole dose curve; as a rule, active = well fitted curve in the direction sought with a large enough effect; inconclusive = small, poorly fitted or top-dose-only effect, or another doubt; inactive = no such curve, though single readings can be large; an effect the other way counts as inactive or inconclusive.
# How the values were obtained:
# [1] = NS1 protein of Zika virus - qHTS assay to identify small molecule inhibitors in human HEK 293 cells (AID 1347053); details: HEK293 ZIKV MR766 infection, NS1 TR-FRET, 24 h; series mostly up to 46.1 µM; note: nearly all actives have a fitted effect of over 55% in size
# Outline: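 Following 20 h seeding, HEK 293 cells took compound, then 1 h later ZIKV MR766 (MOI = 0.5). Incubation ran 24 h at 37 C before TR-FRET detection of NS1; a drop in signal indicates inhibition.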
# [2] = qHTS of pediatric cancer cell lines to identify multiple opportunities for drug repurposing: Primary screen for TC32 cells (AID 1347089); details: TC32 Ewing sarcoma viability, CellTiter-Glo luminescence, 48 h; series mostly up to 45.8 µM; note: nearly all actives have a fitted effect of over 60% in size; note: potency is the fitted concentration of half-maximal effect
# Outline: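 Measured quantity: luminescence from CellTiter-Glo, reflecting metabolically active TC32 cells following 48 h of compound. Curves came straight from multi-point titrations, with 8 or 11 points in primary and 11 in confirmatory screening.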
# [3] = qHTS of pediatric cancer cell lines to identify multiple opportunities for drug repurposing: Primary screen for DAOY cells (AID 1347090); details: DAOY medulloblastoma viability, CellTiter-Glo luminescence, 48 h; series mostly up to 46 µM; note: nearly all actives have a fitted effect of over 55% in size; note: potency is the fitted concentration of half-maximal effect
# Outline: (§1)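 Eight- or eleven-point concentration series, 48 h treatment at 37 degrees C in growth media; readout CellTiter-Glo luminescence. Potency and efficacy were taken from the concentration-response curves.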
# [4] = qHTS of pediatric cancer cell lines to identify multiple opportunities for drug repurposing: Primary screen for SJ-GBM2 cells (AID 1347091); details: SJ-GBM2 viability, CellTiter-Glo luminescence, 48 h; series mostly up to 46 µM; note: potency is the fitted concentration of half-maximal effect
# Outline: as §1
Structure (SMILES),Potency [1],Potency [2],Potency [3],Potency [4]
OC(CCN1CCCCC1)(c1ccccc1)c1ccccc1,inactive,inactive,inactive,–
COc1cc(-c2ccc(=O)[nH]n2)ccc1OC(F)F,inactive,inactive,inactive,–
N[C@@H](CCC(=O)N[C@@H](CS)C(=O)NCC(=O)O)C(=O)O,inactive,inactive,–,–
O=S1(=O)c2cccc3cccc(c23)N1CCCN1CCN(c2ccc(F)cc2)CC1,inactive,inactive,inactive,–
Nc1nc2ncc(CNc3ccc(C(=O)N[C@@H](CCC(=O)O)C(=O)O)cc3)nc2c(=O)[nH]1,inactive,inactive,–,–
Cc1ccc(O)c2ncccc12,inactive,inactive,3.35 µM (active),–
CCN(CCCCOC(=O)c1ccc(OC)c(OC)c1)C(C)Cc1ccc(OC)cc1 (stereo not drawn),inactive,inactive,inactive,–
CCOC(=O)COc1ccc2c(C)c(CCN(CC)CC)c(=O)oc2c1Cl,inactive,inactive,–,–
Cc1ncc(CSSCc2cnc(C)c(O)c2CO)c(CO)c1O,inactive,inactive,inactive,inactive
CN1CCC[C@@H]1c1cccnc1,inactive,inactive,inactive,inactive
CC(C)COC(=O)c1ccc(N)cc1,inactive,inactive,inactive,inactive
COc1ccc(OC)c(C(O)CNC(=O)CN)c1 (stereo not drawn),inactive,inactive,inactive,inactive
CC(=O)[C@H]1CC[C@H]2[C@@H]3C[C@H](C)C4=CC(=O)CC[C@]4(C)[C@H]3[C@@H](O)C[C@]12C,inactive,inactive,inactive,inactive
C[C@@H]1C[C@H]2[C@@H]3C[C@H](F)C4=CC(=O)C(Cl)=C[C@]4(C)[C@@]3(F)[C@@H](O)C[C@]2(C)[C@@]1(O)C(=O)CO,inactive,inactive,inactive,inactive
OC[C@@H](O)[C@@H](O[C@@H]1O[C@H](CO)[C@H](O)[C@H](O)[C@H]1O)[C@H](O)[C@@H](O)CO,inactive,inactive,inactive,inactive
CC(=O)OCC(=O)[C@@]1(O)CC[C@H]2[C@@H]3CCC4=CC(=O)C=C[C@]4(C)[C@H]3[C@@H](O)C[C@@]21C,inactive,inactive,inactive,inactive
CCCCCCCCCCCCCCCCCC(=O)OCC(O)CO (stereo not drawn),inactive,inactive,inactive,–
COc1cc2c(cc1OC)C(C(C(=O)N(CCc1ccc(OC)c(OC)c1OC)CCc1ccc(OC)c(OC)c1OC)c1ccccc1)=NCC2 (stereo not drawn),inactive,inactive,inactive,inactive
CC(C)(C(=O)c1cccnc1)c1cccnc1,inactive,inactive,inactive,inactive
C[C@]12CC[C@H]3[C@@H](CCC4=CC(=O)CC[C@@]43C)[C@@H]1CC[C@@H]2C(=O)CO,inactive,inactive,inactive,inactive

Structure (SMILES),Potency [1],Potency [2],Potency [3],Potency [4]
CC1(C)O[C@@H]2C[C@H]3[C@@H]4C[C@H](F)C5=CC(=O)CC[C@]5(C)[C@H]4[C@@H](O)C[C@]3(C)[C@]2(C(=O)CO)O1,inactive,inactive,inactive,inactive
COc1cc2c(cc1OC)C(=O)C(CC1CCN(Cc3ccccc3)CC1)C2 (stereo not drawn),inactive,inactive,inactive,–
CCCCCCCCCCCCCCCCOP(=O)([O-])OCC[N+](C)(C)C,inactive,inactive,inactive,–
C#C[C@]1(OC(C)=O)CC[C@H]2[C@@H]3CCC4=C[C@@H](OC(C)=O)CC[C@@H]4[C@H]3CC[C@@]21C,inactive,inactive,inactive,inactive
COCc1c(C(C)C)nc(C(C)C)c(/C=C/[C@@H](O)C[C@@H](O)CC(=O)O)c1-c1ccc(F)cc1,inactive,1.49 µM (active),0.266 µM (active),0.237 µM (active)
CC1(C)OC[C@@H](COC(=O)CCc2ccc(OC[C@@H](O)CNCCNC(=O)N3CCOCC3)cc2)O1,inactive,inactive,inactive,inactive
O=C(OCCOCCO)c1ccccc1Nc1cccc(C(F)(F)F)c1,inactive,inactive,inactive,–
C[C@]12CCC(=O)C=C1[C@@H]1C[C@@H]1[C@H]1[C@@H]3[C@@H]4C[C@@H]4[C@@]4(CCC(=O)O4)[C@@]3(C)CC[C@@H]12,inactive,inactive,inactive,inactive
C#C[C@]1(O)CC[C@H]2[C@@H]3CCC4=CC(=O)CC[C@@H]4[C@H]3CC[C@@]21C,inactive,inactive,inactive,inactive
CC1=C(C(=O)O)N2C(=O)[C@@H](NC(=O)[C@H](N)c3ccc(O)cc3)[C@H]2SC1,inactive,inactive,inactive,inactive
CN=C(NC#N)NCCSCc1csc(N=C(N)N)n1,inactive,inactive,inactive,inactive
CC(C)(CO)[C@@H](O)C(=O)NCCCO,inactive,inactive,inactive,inactive
CN1[C@@H]2CC[C@H]1CC(OC(=O)c1c[nH]c3ccccc13)C2 (stereo partly drawn),inactive,inactive,inactive,inactive
CC(=O)O[C@]1(C(C)=O)CC[C@H]2[C@@H]3C[C@H](C)C4=CC(=O)CC[C@]4(C)[C@H]3CC[C@@]21C,inactive,inactive,inactive,inactive
COc1cc(N)c(Cl)cc1C(=O)NC1CCN(CCCOc2ccc(F)cc2)CC1OC (stereo not drawn),inactive,inactive,inactive,–
O=C1[C@H]2CCCC[C@H]2C(=O)N1CCCCN1CCN(c2nsc3ccccc23)CC1,inactive,inactive,inactive,–
Cc1nc2n(c(=O)c1CCN1CCC(c3noc4cc(F)ccc34)CC1)CCC[C@H]2O,inactive,inactive,inactive,inactive
C[C@]12CC[C@@H]3c4ccc(O)cc4CC[C@H]3[C@@H]1C[C@@H](O)[C@@H]2O,inactive,inactive,inactive,–
CCCOC(C(=O)OC1CCN(C)CC1)(c1ccccc1)c1ccccc1,inactive,inactive,inactive,inactive
Cc1cc(=O)n(-c2ccccc2)n1C,inactive,inactive,inactive,inactive

Structure (SMILES),Potency [1],Potency [2],Potency [3],Potency [4]
CCN(CC)CCOC(=O)C(c1ccccc1)C1CCCCC1 (stereo not drawn),inactive,inactive,inactive,–
CN=C(NC#N)Nc1ccc(C2=NNC(=O)CC2C)cc1 (stereo not drawn),inactive,inactive,inactive,–
COC(=O)CCc1ccc(OCC(O)CNC(C)C)cc1 (stereo not drawn),inactive,inactive,inactive,inactive
CN(C)CC/C=C1/c2ccccc2COc2ccc(CC(=O)O)cc21,inactive,inactive,inactive,inactive
CC(=O)Oc1ccc(C(c2ccc(OC(C)=O)cc2)c2ccccn2)cc1,inactive,–,inactive,inactive
CN1CCC(=C2c3ccccc3Sc3ccccc32)CC1,inactive,–,inactive,–
c1ccc(OCc2ccc(CCCN3CCOCC3)cc2)cc1,inactive,inactive,–,inactive
NC(=NCCCCCCN=C(N)/N=C(\N)Nc1ccc(Cl)cc1)/N=C(\N)Nc1ccc(Cl)cc1,inactive,–,21.1 µM (active),–
C[C@H]1C[C@H]2[C@@H]3CCC4=CC(=O)C=C[C@]4(C)[C@@]3(Cl)[C@@H](O)C[C@]2(C)[C@@]1(O)C(=O)CO,inactive,–,inactive,–
CCOC(=O)[C@H](CCc1ccccc1)N[C@@H](C)C(=O)N1Cc2ccccc2C[C@H]1C(=O)O,inactive,inactive,–,inactive
CC(C)(C)NC(=O)[C@@H]1CN(Cc2cccnc2)CCN1C[C@@H](O)C[C@@H](Cc1ccccc1)C(=O)N[C@H]1c2ccccc2C[C@H]1O,inactive,inactive,–,inactive
CC(=O)Nc1c(I)cc(I)c(C(=O)O)c1I,inactive,inactive,–,inactive
O=C(COc1ccc(Cl)cc1)N1CCN(Cc2ccc3c(c2)OCO3)CC1,inactive,–,inactive,–
CCOc1ccc(Cc2nccc3cc(OCC)c(OCC)cc23)cc1OCC,inactive,–,21.1 µM (active),inactive
C[C@H](O)C(=O)Nc1c(I)c(C(=O)NC(CO)CO)c(I)c(C(=O)NC(CO)CO)c1I,inactive,inactive,–,inactive
O=C(Nc1ccc(Cl)c(Cl)c1)C1CC1,inactive,inactive,–,inactive
CCN1CCCC1=O,inactive,–,inactive,–
O=C1OC(c2ccc(O)cc2)(c2ccc(O)cc2)c2ccccc21,inactive,–,inactive,inactive
